Results as given in PubChem BioAssay.
Calls of active or inactive are those of the source.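 How the source made its calls, unless noted: active means inhibition at or above 50% at 10 µM; inactive means inhibition below 50%.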

Columns and labels:
[1] = inhibitors of TNFa-induced NFkB p65 translocation, primary screen, imaging, HUVEC, MLSMR starter and 10KST1 sets (AID 438;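 active means inhibition above 20% together with a positive visual image hit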;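 further: compound added about 3h40 before a 20 min TNFalpha stimulation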;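 on inhibition: signal is the nuclear over cytoplasmic p65 intensity ratio per well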); conditions: HUVEC TNFa-induced p65 nuclear translocation; cell count: measured here: nuclei count (cytotoxicity indicator), at 2.08 µM; inhibition: at 2 µM, stronger effect = higher value, 0% TNFa-plus-vehicle, 100% no-TNFa wells
[2] = inhibitors of mutant huntingtin aggregation, primary screen, imaging, exon1htt(103Q)mCFP cells, high-content imaging (AID 483;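 active means visual image review flags a hit and inhibition of aggregation exceeds 20%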;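 further: compound exposure lasted 3 days before fixation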;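 on nuclei count: percent of the per-plate median nuclei count of sample wells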); conditions: exon1htt(103Q)mCFP cell line, aggregate imaging, at 2 µM; inhibition of aggregation: stronger effect = higher value; nuclei count: measured here: cell count, toxicity
[3] = inhibitors of E-selectin induction by TNFa, primary screen, imaging, HUVEC, immunofluorescence, MLSMR starter and 10KST1 sets (AID 487;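 active means visually confirmed hit in the image check and inhibition above 20%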;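 on inhibition: signal is fraction of cell area covered by stained E-selectin grains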;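 on nuclei count: 100% = median nuclei count of all wells on the same plate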); conditions: HUVEC TNFalpha-induced E-selectin immunofluorescence imaging, at 2 µM; inhibition: stronger effect = higher value; nuclei count: measured here: cell number, toxicity
[4] = molecular target: Voltage-gated potassium channel subunit beta-2 (Rattus norvegicus) (UniProt P62483); test: KvBeta enzyme negative modulators, primary screen, biochemical, NADPH fluorescence (AID 622;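 active means fluorescence slope higher than the sample average by over 3 SD, cut at about -0.22 in these data, passing the limit was not always enough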;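 further: slope of raw intensity against log time taken from 70 to 1610 s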); conditions: recombinant KvBeta, 4-cyanobenzaldehyde reduction, at 10 µM, stronger effect = higher value
Voltage-gated potassium channel subunit beta-2 (Rattus norvegicus), sequence (P62483 whole entry, looked up): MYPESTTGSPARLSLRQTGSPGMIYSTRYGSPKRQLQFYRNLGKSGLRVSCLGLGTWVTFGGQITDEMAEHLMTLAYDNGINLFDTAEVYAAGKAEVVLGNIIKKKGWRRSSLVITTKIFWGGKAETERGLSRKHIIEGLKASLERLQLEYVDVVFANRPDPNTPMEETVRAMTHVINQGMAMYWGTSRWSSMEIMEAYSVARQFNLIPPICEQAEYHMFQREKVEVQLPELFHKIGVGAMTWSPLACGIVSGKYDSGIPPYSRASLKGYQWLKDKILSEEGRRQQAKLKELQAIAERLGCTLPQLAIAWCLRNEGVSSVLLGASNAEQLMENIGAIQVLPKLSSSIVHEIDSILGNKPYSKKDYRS

[5] = molecular target: Voltage-gated potassium channel subunit beta-2 (Rattus norvegicus) (UniProt P62483); test: KvBeta positive modulators, primary screen, biochemical, NADPH fluorescence (AID 623;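 active means NADPH fluorescence slope more negative than the mean of all samples by about 3 SD, 99.7% confidence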;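 further: fluorescence intensity change per second fitted from 20 to 320 s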); conditions: Recombinant KvBeta, NADPH fluorescence decrease slope, 10 min; at 10 µM; stronger effect = lower value
[6] = molecular target: Alpha-2C adrenergic receptor (Homo sapiens) (UniProt P18825); test: modulators of alpha2C/GIRK thallium flux, primary screen, cell-based, HEK293 alpha2C/GIRK1/2 (AID 624;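 active means fluorescence slope after compound addition differing from the mean of all screened samples at 99.7% confidence, in either direction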;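 further: slope of fluorescence ratio to pre-addition baseline per second over 15 to 24 s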); conditions: thallium flux BTC fluorescence, at 10 µM, actives lie on both sides
Alpha-2C adrenergic receptor (Homo sapiens), sequence (P18825 whole entry, looked up): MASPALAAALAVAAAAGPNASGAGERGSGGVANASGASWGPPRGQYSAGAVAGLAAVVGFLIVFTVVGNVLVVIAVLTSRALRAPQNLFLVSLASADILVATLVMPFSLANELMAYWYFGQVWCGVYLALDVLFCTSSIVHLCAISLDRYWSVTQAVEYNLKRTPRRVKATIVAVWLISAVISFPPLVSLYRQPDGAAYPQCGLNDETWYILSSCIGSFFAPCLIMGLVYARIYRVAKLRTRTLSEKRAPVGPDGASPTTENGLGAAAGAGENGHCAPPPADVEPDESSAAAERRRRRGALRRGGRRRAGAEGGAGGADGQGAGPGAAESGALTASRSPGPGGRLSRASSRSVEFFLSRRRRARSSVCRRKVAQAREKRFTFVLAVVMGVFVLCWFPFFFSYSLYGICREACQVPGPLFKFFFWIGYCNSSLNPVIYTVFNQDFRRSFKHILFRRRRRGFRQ

[7] = inhibitors of Sendai virus-induced IRF3 signaling, primary screen, TLR/RLR signaling modifier project, cell-based, Sendai virus stimulus, luciferase, 10K MLSCN set (AID 602276); conditions: HEK293 RL24 IRF3 luciferase reporter, at 10 µM, stronger effect = higher value;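 further: firefly luciferase from ISG56 promoter only with Renilla not read in this screen; 0% = Sendai virus plus DMSO and 100% = medium plus DMSO without virus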
[8] = inhibitors of poly I:C-induced TLR3 signaling, primary screen, cell-based, poly I:C stimulus, luciferase, 10K MLSCN set (AID 602277;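 active means inhibition of the reporter signal at or above 50%; inactive means inhibition below 50%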); conditions: HEK293-TLR3 RL24 IRF3 luciferase reporter, at 10 µM, stronger effect = higher value

| Structure (SMILES) | cell count [1] | inhibition [1] | inhibition of aggregation [2] | nuclei count [2] [%] | inhibition [3] | nuclei count [3] [%] | fluorescence slope [4] | NADPH fluorescence slope [5] | slope [6] | inhibition [7] | inhibition [8] |
| --- | --- | --- | --- | --- | --- | --- | --- | --- | --- | --- | --- |
| CCN1C(=C2C(=O)c3ccccc3C2=O)C=Cc2ccccc21 | 347 | 23.3% (active) | -4% (inactive) | 107 | -27.1% (inactive) | 117 | -0.284 (inactive) | -1.4e-05 (inactive) | 0.00581 (inactive) | -14.8% (inactive) | -27.9% (inactive) |
| COc1ccccc1-c1cc2nc(C)c(CCC(=O)NCc3ccco3)c(C)n2n1 | 688 | -7.7% (inactive) | -15.4% (inactive) | 115 | -41.8% (inactive) | 111 | -0.587 (inactive) | -4.5e-05 (inactive) | 0.00963 (inactive) | 18.9% (inactive) | 16.6% (inactive) |
| COc1cc(C2C(C#N)=C(N)OC3=C2C(=O)CC(C)(C)C3)ccc1OC(=O)N1CCOCC1 (centres undefined) | 482 | -36.6% (inactive) | 13.8% (inactive) | 86.6 | -75% (inactive) | 112 | -0.511 (inactive) | 1.1e-05 (inactive) | 0.00692 (inactive) | -15.1% (inactive) | 11.1% (inactive) |
| O=C(NC1CCCCC1)C(c1ccc(Cl)cc1)N(C(=O)c1cnccn1)c1ccc2c(c1)OCO2 (centres undefined) | 694 | 3.4% (inactive) | 21.6% (inactive) | 93.8 | -87% (inactive) | 110 | -0.392 (inactive) | -3.7e-05 (inactive) | 0.00597 (inactive) | 11.2% (inactive) | 7.2% (inactive) |
| Cc1noc(/C=C/N(C)C)c1S(=O)(=O)N1CCCC(C(=O)NC2CCCCC2)C1 (centres undefined) | 625 | 11.7% (inactive) | 7.9% (inactive) | 93.6 | 34.5% (inactive) | 62.5 | -0.566 (inactive) | 1.6e-05 (inactive) | 0.0069 (inactive) | 16.1% (inactive) | 14.8% (inactive) |
| OC1(c2cccc(C(F)(F)F)c2)CCNCC1 | 370 | 1.4% (inactive) | -1.7% (inactive) | 106 | -19% (inactive) | 118 | -0.281 (inactive) | 2.4e-05 (inactive) | 0.007 (inactive) | 18.9% (inactive) | 22.1% (inactive) |
| COC(=O)Cn1c(=NC(=O)CSCC(=O)Nc2cc(C)on2)sc2ccccc21 | 610 | -6.9% (inactive) | 2.6% (inactive) | 112 | 1.2% (inactive) | 111 | -0.417 (inactive) | -6.3e-05 (inactive) | 0.00506 (inactive) | 11.1% (inactive) | 28.1% (inactive) |
| O=C1NCC(COCc2ccccc2)O1 (centres undefined) | 432 | -3% (inactive) | 21% (inactive) | 87.4 | 25.1% (inactive) | 102 | -0.496 (inactive) | -5.3e-05 (inactive) | 0.00525 (inactive) | 8.89% (inactive) | 21% (inactive) |
| CC(=O)N(CCc1ccccc1C)Cc1cc2cc3c(cc2[nH]c1=O)OCO3 | 251 | 12.1% (inactive) | 1.2% (inactive) | 86.1 | -68.1% (inactive) | 116 | -0.592 (inactive) | -6.2e-05 (inactive) | 0.00459 (inactive) | 8.48% (inactive) | 15.6% (inactive) |
| CCn1c(SCC(=O)Nc2nc(C)cs2)nnc1-c1ccco1 | 339 | 0.4% (inactive) | -8.5% (inactive) | 114 | -93.6% (inactive) | 114 | -0.316 (inactive) | -2.7e-05 (inactive) | 0.00755 (inactive) | 8.27% (inactive) | 23.4% (inactive) |
| Cc1ccc(N(C(=O)c2ccncc2)C2C=CS(=O)(=O)C2)cc1 (centres undefined) | 816 | -4% (inactive) | -5.8% (inactive) | 114 | -56.8% (inactive) | 117 | -0.612 (inactive) | -2.8e-05 (inactive) | 0.00723 (inactive) | -4.78% (inactive) | 24.5% (inactive) |
| CCC(C)NC(=O)CCNS(=O)(=O)c1ccc(Br)cc1 (centres undefined) | 605 | -17% (inactive) | 17.5% (inactive) | 66.3 | -109% (inactive) | 118 | -0.325 (inactive) | 6.7e-06 (inactive) | 0.00362 (inactive) | 3.69% (inactive) | 33% (inactive) |
| CCOC(=O)C(C)C1(O)c2ccccc2-c2ncccc21 (centres undefined) | 316 | 4.9% (inactive) | -6.7% (inactive) | 117 | 6.6% (inactive) | 97.7 | -0.296 (inactive) | -6.5e-05 (inactive) | 0.00533 (inactive) | 4.67% (inactive) | 8.95% (inactive) |
| c1ccc(CSCc2cn3ccsc3n2)cc1 | 664 | 1.2% (inactive) | 5.1% (inactive) | 107 | -84.7% (inactive) | 131 | -0.583 (inactive) | -4.2e-05 (inactive) | 0.00621 (inactive) | -50.3% (inactive) | -132% (inactive) |
